# Screens from PubChem BioAssay.
# Compounds with a hit are over-represented: about 9% of the library has one in this group of screens.
# HP1b binding inh = inhibitors of HP1-beta chromodomain binding to methylated histone tails | P83916 | AlphaScreen HP1-beta / biotin-H3K9me3 peptide binding | Potency, µM (highest dose often 114 µM), for inactives: top-dose activity change, negative = inhibition, actives largely listed as inhibitors | 0.56% of 390,000 active | AID 540317; also: nearly all actives have a fitted effect of over 70% in size
#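 HP1-beta protein (50 nM final) preincubated 30 min at room temperature with biotinylated H3(1-18)K9me3 peptide (50 nM) in PBS pH 7.4, 0.01% Tween-20, then compound added for 30 min. AlphaScreen streptavidin donor/nickel chelate acceptor beads (10 ug/mL final), 30 min dark, luminescence read.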
# JMJD2A Tudor inh = blocks the human JMJD2A Tudor domain; AID 504339; Potency, µM (series often up to 114 µM), for the others: at the top dose activity change, negative = inhibition, usual class: inhibitors; O75164; 4.4% of 390,000 active; AlphaScreen JMJD2A-Tudor / H3K4me3 peptide binding; also: % is scaled to controls: 0 for no effect and ±100 for the full control effect; nearly all actives have a fitted effect of over 50% in size
# PLK1 PBD block = blocks phosphopeptide binding to human PLK1 polo-box domain; P53350; Plk1 PBD binding of FITC phosphopeptide, fluorescence polarization; Potency, µM, without a hit: max response, negative = inhibition, most hits filed as inhibitors; 2.8% of 360,000 active; AID 720504; also: series mostly up to about 57 µM; % is scaled to controls: 0 for no effect and ±100 for the full control effect; nearly all actives have a fitted effect of over 65% in size
# BAZ2B inh = inhibitors of human BAZ2B bromodomain | Q9UIF8 | AlphaScreen BAZ2B-H3K14Ac peptide displacement | Potency, µM (doses to about 114 µM), for the others: at the top dose activity change, negative = inhibition, hits mostly inhibitors | 4.4% of 360,000 active; also: % is scaled to controls: 0 for no effect and ±100 for the full control effect; nearly all actives have a fitted effect of over 60% in size
#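 BAZ2B (50 nM) with biotin-H3(5-23)K14Ac peptide (50 nM) in PBS pH 7.4, 0.01% Tween-20, preformed 30 min, then compound 30 min at room temperature; top concentration 110uM. AlphaScreen streptavidin donor/nickel chelate acceptor beads (10 ug/mL final), 20 min dark, signal read.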
# 12-LOX inh = blocks human arachidonate 12S-lipoxygenase; P18054; purified 12hLO, xylenol orange hydroperoxide absorbance; Potency, µM (top dose mostly 108 µM), inactives show at the top dose activity change, negative = inhibition, hits mostly inhibitors; 1.1% of 580,000 active; also: % is scaled to controls: 0 for no effect and ±100 for the full control effect
# Target sequence (P18054 whole entry, looked up): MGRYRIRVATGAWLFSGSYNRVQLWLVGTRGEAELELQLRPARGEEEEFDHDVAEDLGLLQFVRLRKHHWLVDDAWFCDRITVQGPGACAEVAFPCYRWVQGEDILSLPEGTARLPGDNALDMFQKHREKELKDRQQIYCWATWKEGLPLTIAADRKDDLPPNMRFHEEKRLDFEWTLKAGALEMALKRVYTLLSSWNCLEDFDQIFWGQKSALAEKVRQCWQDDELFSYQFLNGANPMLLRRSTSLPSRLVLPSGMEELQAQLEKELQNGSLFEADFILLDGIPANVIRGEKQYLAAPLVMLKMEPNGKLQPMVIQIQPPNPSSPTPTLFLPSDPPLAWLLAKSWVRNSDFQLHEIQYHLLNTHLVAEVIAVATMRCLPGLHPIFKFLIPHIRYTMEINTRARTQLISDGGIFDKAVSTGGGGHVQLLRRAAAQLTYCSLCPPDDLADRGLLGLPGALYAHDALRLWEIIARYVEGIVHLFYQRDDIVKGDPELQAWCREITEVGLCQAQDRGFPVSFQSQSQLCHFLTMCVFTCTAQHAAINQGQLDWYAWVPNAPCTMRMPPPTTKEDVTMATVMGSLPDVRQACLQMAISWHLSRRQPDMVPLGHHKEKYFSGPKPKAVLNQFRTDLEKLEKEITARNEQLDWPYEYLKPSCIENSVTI
#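 Hydroperoxide product was detected by ferrous iron/xylenol orange as the 573 to 405 nm absorbance ratio. Arachidonic acid at 40 uM (final) was turned over for 30 min at room temperature by 150 nM human 12hLO, pH 7.0 Hepes buffer, after 15 min compound preincubation.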
# G9a block = G9a (human) methyltransferase inhibition; G9a H3K9 monomethylation, AlphaScreen, 2 h; AID 504332; Potency, µM (highest dose often 102 µM), for inactives: at the highest dose activity, negative = inhibition, usual class: inhibitors; 8.8% of 350,000 active; also: % is scaled to controls: 0 for no effect and ±100 for the full control effect; nearly all actives have a fitted effect of over 75% in size
#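 AlphaScreen read-out: biotin-H3K9 peptide (500 nM) methylation by 20 nM enzyme with 20 uM SAM, 2 h at room temperature after 15 min compound preincubation; anti-monomethyl H3K9 antibody plus donor/acceptor beads, 10 min dark.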
# * hit, by the source's call; ? = inconclusive; nt = not tested or not shown; [ ] = dose if it differs, or a comment. Calls follow the shape of the dose curve; as a rule, active = well fitted curve in the direction sought with a large enough effect; inconclusive = small, poorly fitted or top-dose-only effect, or another doubt; inactive = no such curve, though single readings can be large; an effect the other way counts as inactive or inconclusive. Potency is read from the fitted curve at half-maximal effect.
SMILES,HP1b binding inh,JMJD2A Tudor inh,PLK1 PBD block,BAZ2B inh,12-LOX inh,G9a block
CCN(CC)C(=S)SCC(=O)c1ccc(F)cc1,52%,-17%[11.4 µM],30µM*,56%,?,?
CCOC(=O)c1csc(NC(=O)c2cccs2)n1,19%[57 µM],-6%,-3%,-12%[57.1 µM],-1%,18%
O=C1/C(=C/c2ccccc2)SC(=S)N1CC(=O)N1CCCCC1c1cccnc1 (configuration not stated),-15%,35µM*,-15%,32µM*,-17%,40µM*
CN1CCN(C(=O)c2ccc(S(=O)(=O)Nc3ccccc3)cc2)CC1,51%,11%,6%,-1%,29%,6%[12.7 µM]
CC1(C)C(c2ccccc2)=NC(c2ccc(Br)cc2)N1O (configuration not stated),38%,-9%,-7%,-13%,7.9µM*,nt
Oc1ccc(/C=N/N(c2ccccc2)c2ccccc2)c(O)c1O,nt,nt,nt,25µM*,11µM*,14µM*
COc1cc(NC(=O)c2ccc([N+](=O)[O-])o2)ccc1NC(=O)c1ccco1,15%,4%,3%,?,-3%,?
Cc1nn(Cc2ccccc2)c2ncccc12,34%,1%,-4%,33%,45µM*,nt
CCN(CC(=O)Nc1ccc(OC(F)F)cc1)C1CCCCC1,30%,6%,1%,-2%,-24%,-29%
Cc1cc(C)c(OCC(=O)OCCNC(=O)c2cccnc2)c(C)c1,19%,-23%,-12%,?,?,25µM*
COc1ccc(OC)c([C@@H]2Nc3ccc(C(=O)O)cc3[C@@H]3C=CC[C@@H]32)c1,0%,?,nt,-25%,3%,?
Cc1cccc(C)c1-n1nnnc1SCC(=O)N1CCNC1=O,29%,3%,-7%,3%,0%,45µM*
CC(=O)c1c(COC(=O)c2ccco2)nc2ccccc2[n+]1[O-],6%,-13%,-1%,50µM*,0%,-34%[12.7 µM]
COc1ccc(NC2=C(NC(C)=O)C(=O)c3ccccc3C2=O)cc1,?,-21%,-2%,?,-9%,?
O=C1/C(=C/c2ccc([N+](=O)[O-])cc2)C=C(c2ccccc2)N1c1ccc(O)cc1,?,?,-3%,10µM*,?,?
COc1ccc(N2CCN(C(=O)COc3ccccc3)CC2)cc1,13%,-28%,3%,-13%,-8%,45µM*
COC(=O)C1=C(C)N(Cc2ccccc2)C(=NCCc2c[nH]c3ccccc23)N[C@H]1c1ccccc1,-13%,?,2%,56µM*,nt,-28%[12.7 µM]
CC1(c2ccc([N+](=O)[O-])cc2)Nc2ccccc2S1 (configuration not stated),?,40µM*,6.7µM*,13µM*,?,28µM*
Cc1ccc(-c2nc(CN3CCN(C(=O)C4CCCO4)CC3)co2)cc1 (configuration not stated),nt,nt,nt,nt,23%,nt
CC(C)NC(=O)C(=O)Nc1cc2c3c(c1)CCC(=O)N3CCC2,4%[57 µM],-1%,-15%,-33%,8%,-2%
Cc1cc(C)n(-c2ncnc3scc(-c4ccccc4Cl)c23)n1,nt,nt,nt,nt,37%,nt
Cc1ccc(C(=O)OCC(=O)NCCc2ccc(S(N)(=O)=O)cc2)o1,7%,-9%,-9%,nt,-5%,nt
CCOC(=O)C1CCCN(c2c(C(=O)c3ccc(OCC)cc3)cnc3ccccc23)C1 (configuration not stated),6%,?,nt,-39%,?,?
COc1ccccc1C(=O)NCC(C)(C)CN=C1NS(=O)(=O)c2ccccc21,-4%,-10%,6%,-1%,2%,1%
C=C1CCC[C@]2(C)C[C@H]3OC(=O)C(CN[C@@H](C)c4ccccc4)[C@H]3CC12 (some centres not stated),34%,-4%,-8%,-16%,0%,22%
SMILES,HP1b binding inh,JMJD2A Tudor inh,PLK1 PBD block,BAZ2B inh,12-LOX inh,G9a block
CCCC(C)C(=O)Nc1ccc(S(=O)(=O)N2CCCC2)cc1 (configuration not stated),21%,1%,6%,10%,0%,71µM*
Cc1ccc2[nH]c(CSc3nnc(NC(=O)c4ccccc4C)s3)cc(=O)c2c1,23%[57 µM],-21%,nt,56µM*,?,-44%[59 µM]
COc1ccc(F)cc1S(=O)(=O)Nc1ccc2c(c1)OCCO2,49%,-2%,-5%,-1%,270%,-18%
O=C1c2ccccc2C(=O)N1c1ccc(O)cc1,15%,-16%,nt,nt,nt,nt
COc1ccc(NS(=O)(=O)c2ccc(OC)c3ccccc23)cn1,?,79µM*,?,7%,11%,-37%
CCCc1nnc2c(N(C)S(=O)(=O)c3ccccc3)nc3ccccc3n12,10%,-12%,-7%,-11%,-12%,-11%[59 µM]
CCc1c(C#N)c(SCCC(=O)Nc2ccc(C)cc2)nc2c1C(=O)CC(C)(C)C2,27%,-3%,4%,-20%,0%,5%[12.7 µM]
O=C(NNc1ccc(F)cc1F)C1CCC1,23%,-6%,3%,2%,0%,18µM*
Cc1ccc(C(=O)N2CCC3(CC2)NC(=O)N(c2ccccc2Cl)N3)c(C)c1,nt,nt,nt,nt,2.2µM*,nt
O=S1(=O)N[C@@H](Cc2ccccc2)COc2cc(NCCCN3CCOCC3)ccc21,nt,nt,nt,nt,50µM*,nt
CCNc1nc(NC(C)(C)C)nc(N2CCCC2)n1,34%,-2%,-2%,10%,-5%,16%[59 µM]
COc1ccc2cc1Oc1ccc(cc1)CC1c3c(cc4c(c3Oc3cc5c(cc3OC)CCN(C)C5C2)OCO4)CCN1C (configuration not stated),nt,nt,nt,nt,nt,-10%[2.33 µM]
O=C1OC(c2ccc(Cl)cc2)/C(=C(/O)c2ccccc2)C1=O (configuration not stated),-2%,32µM*,-16%,?,?,nt
Cc1ccc(Cl)c2c1NC(=O)C2(O)CC(=O)c1ccccc1O (configuration not stated),19%,5%,2%,-13%,-27%,14µM*
Cc1cnc(C(=O)N2CCOc3ccc(CCC(=O)NCC4CC4)cc3C2)cn1,nt,nt,nt,nt,19%,nt
